Of roughly 8,800 targets only a part is listed; those with a hit were picked by preference. About 0.5% of all pairs of compound and target were hits.
How the values were obtained:
Test in all cases: log2 fold change, soluble protein after heating vs DMSO (PISA); higher = thermal stabilisation; K562 lysate, 10 uM; active = over 0.2 and 3.5 SD of the protein, either way, in both replicates (recomputed)
[1] = compound: C#Cc1cccc(Nc2ncnc3cc(OCCOC)c(OCCOC)cc23)c1 [erlotinib]
In short: (§1)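 Values give the log-two fold change in thermal stability against solvent controls, from duplicates. Crude K562 extract at 1 mg/mL protein, made by dounce homogenisation in PBS pH 7.4 with 1 mM MgCl2, was treated with 10 μM compound for 30 min. After 3 min heating across 48°C-58°C, aliquots were pooled, adjusted to 0.5% NP-40 at 4°C and centrifuged at 21,000xg for 90 min. The supernatant was measured by TMTpro 16plex LC-MS/MS with channel sums equalised.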

[2] = compound: C/C(=N\NC(=O)C1=CC(=CC=C1)S(=O)(=O)N2CCOCC2)/C3=C(C=CC(=C3)Cl)O
In short: as §1

[3] = compound: C1=CC(=CC=C1C2=NC3=C(N2)C=C(C=C3)C(=O)N)OC4=CC=C(C=C4)Cl
In short: as §1

[4] = compound: C1=CC2=C(C=CC(=C2)/C=C\3/C(=O)NC(=NCC4=CC=CS4)S3)N=C1
In short: as §1

[5] = compound: C1=CC2=NC=CN=C2C=C1/C=C/3\C(=O)NC(=O)S3
In short: as §1

[6] = compound: C1=CC=C(C=C1)C2=NC(=C(N2)C3=CC=NC=C3)C4=CC(=C(C=C4)Cl)O
In short: as §1

[7] = compound: C1=CC=C2C(=C1)C3=NNC4=CC=CC(=C43)C2=O
In short: as §1

[8] = compound: C1CCN(C1)C(=O)NC2=CC=CC(=C2)NC3=NC=C(C(=N3)NCCC4=CN=CN4)Br
In short: as §1

[9] = compound: C1CN(CCC1(CC2=CC=C(C=C2)Cl)N)C3=NC=NC4=C3C=CN4
In short: as §1

[10] = compound: C1COCCN1CCN2C3=CC=CC=C3N=C2NC(=O)C4=CC(=CC=C4)[N+](=O)[O-] [IRAK-1-4 Inhibitor I]
In short: as §1

[11] = compound: C=CC(=O)N1CCC[C@@H](n2nc(-c3ccc(Oc4ccccc4)cc3)c3c(N)ncnc32)C1 [ibrutinib]
In short: as §1

[12] = compound: CC(=O)c1cnc2ccc(-c3cc(Cl)c(O)c(Cl)c3)nc2c1N[C@H]1CC[C@H](CN(C)C)CC1
In short: as §1

[13] = compound: CC(C)(C)Cn1c(N)nc2ccc(-c3[nH]c(C(C)(C)C)nc3-c3ccc(F)cc3)nc21 [ralimetinib]
In short: as §1

[14] = compound: CC(C)(O)CC(=O)NCCn1ccc2ncnc(Nc3ccc(Oc4cccc(C(F)(F)F)c4)c(Cl)c3)c21
In short: as §1

[15] = compound: CC(C)C1=C2N=C(C=C(N2N=C1)NCC3=CC=CC=C3)NCCCCCCN
In short: as §1

[16] = compound: CC1=C(C(CC(=O)N1)C2=CC=C(C=C2)C(F)(F)F)C(=O)NC3=C(C=C4C(=C3)C=NN4)F
In short: as §1

[17] = compound: CC1=C(C2=C(C=C1)C(=O)C3=CC=CC=C3N2CCCN)C
In short: as §1

[18] = compound: CC1=C(C=C(C=C1)NC(=O)C2=CC(=CC=C2)C(C)(C)C#N)NC3=CC4=C(C=C3)N=CN(C4=O)C
In short: as §1

[19] = compound: CC1=C(C=C(C=C1)NC(=O)C2=CC(=CC=C2)N(C)C)NC(=O)C3=CC=C(C=C3)O
In short: as §1

[20] = compound: CC1=CC=C(C=C1)SC2=C3C=C(SC3=CN=C2)C(=O)N
In short: as §1

Measured: log2 fold change

NUSAP1 (UniProt Q9BXS6)
Chain of UniProt Q9BXS6 (Q9BXS6 whole entry, looked up): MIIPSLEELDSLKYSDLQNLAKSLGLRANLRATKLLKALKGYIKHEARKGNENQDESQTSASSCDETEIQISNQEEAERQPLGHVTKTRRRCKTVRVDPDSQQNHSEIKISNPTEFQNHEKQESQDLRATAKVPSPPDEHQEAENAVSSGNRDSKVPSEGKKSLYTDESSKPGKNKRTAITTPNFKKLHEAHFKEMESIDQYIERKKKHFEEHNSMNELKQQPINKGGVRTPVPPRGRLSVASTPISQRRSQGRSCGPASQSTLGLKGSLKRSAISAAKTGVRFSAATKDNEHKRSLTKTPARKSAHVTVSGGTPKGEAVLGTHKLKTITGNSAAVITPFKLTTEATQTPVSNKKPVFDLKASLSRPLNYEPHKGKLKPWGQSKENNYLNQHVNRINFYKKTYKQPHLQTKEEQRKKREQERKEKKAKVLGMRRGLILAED
inactive: [1] -0.011 | [2] -0.466 | [3] 0.025 | [4] -0.008 | [5] -0.033 | [6] 0.008 | [7] 0.035 | [8] 0.012 | [9] 0.001 | [10] -0.005 | [11] -0.003 | [12] -0.022 | [13] 0.023 | [14] -0.014 | [15] -0.006 | [16] -0.02 | [17] -0.017 | [18] -0.004 | [19] 0.016 | [20] -0.023

MTHFD1L (UniProt B7ZM99)
inactive: [1] 0.026 | [2] -0.001 | [3] 0 | [4] -0.007 | [5] 0.033 | [6] -0.006 | [7] -0.057 | [8] -0.004 | [9] 0.002 | [10] -0.013 | [11] -0.034 | [12] -0.014 | [13] 0.004 | [14] 0.011 | [15] -0.007 | [16] -0.005 | [17] -0.006 | [18] 0.033 | [19] 0.02 | [20] -0.023

NUDT4 isoform 2 (UniProt Q9NZJ9)
Chain of UniProt Q9NZJ9 (Q9NZJ9 whole entry, looked up): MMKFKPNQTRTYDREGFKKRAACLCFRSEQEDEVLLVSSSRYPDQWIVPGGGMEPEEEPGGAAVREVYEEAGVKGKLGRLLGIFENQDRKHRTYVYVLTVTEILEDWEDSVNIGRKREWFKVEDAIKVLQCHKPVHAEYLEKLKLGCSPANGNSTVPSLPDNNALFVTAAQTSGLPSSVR
inactive: [1] 0.023 | [2] 0.015 | [3] 0.05 | [4] -0.048 | [5] 0.015 | [6] -0.007 | [7] -0.005 | [8] -0.069 | [9] 0.032 | [10] -0.006 | [11] -0.006 | [12] 0.002 | [13] 0.035 | [14] -0.044 | [15] -0.006 | [16] 0.016 | [17] -0.054 | [18] 0.034 | [19] 0.024 | [20] -0.024

OGFOD2 (UniProt Q6N063)
Chain of UniProt Q6N063 (Q6N063 whole entry, looked up): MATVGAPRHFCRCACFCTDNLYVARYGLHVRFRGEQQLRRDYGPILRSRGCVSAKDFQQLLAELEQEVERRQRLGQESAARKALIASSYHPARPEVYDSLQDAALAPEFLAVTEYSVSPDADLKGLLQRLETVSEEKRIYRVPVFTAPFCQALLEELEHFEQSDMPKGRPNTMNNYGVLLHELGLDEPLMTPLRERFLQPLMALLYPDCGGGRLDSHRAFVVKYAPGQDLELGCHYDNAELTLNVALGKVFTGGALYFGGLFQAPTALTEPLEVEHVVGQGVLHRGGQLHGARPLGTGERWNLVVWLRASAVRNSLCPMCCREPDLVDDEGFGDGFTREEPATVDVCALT
inactive: [1] 0.034 | [2] -0.151 | [3] -0.093 | [4] -0.074 | [5] 0.022 | [6] -0.034 | [7] 0.001 | [8] 0.003 | [9] 0.006 | [10] -0.04 | [11] 0.002 | [12] 0.023 | [13] -0.012 | [14] -0.018 | [15] -0.125 | [16] -0.023 | [17] 0.025 | [18] -0.04 | [19] -0.029 | [20] -0.023

NARF (UniProt Q9UHQ1)
Chain of UniProt Q9UHQ1 (Q9UHQ1 whole entry, looked up): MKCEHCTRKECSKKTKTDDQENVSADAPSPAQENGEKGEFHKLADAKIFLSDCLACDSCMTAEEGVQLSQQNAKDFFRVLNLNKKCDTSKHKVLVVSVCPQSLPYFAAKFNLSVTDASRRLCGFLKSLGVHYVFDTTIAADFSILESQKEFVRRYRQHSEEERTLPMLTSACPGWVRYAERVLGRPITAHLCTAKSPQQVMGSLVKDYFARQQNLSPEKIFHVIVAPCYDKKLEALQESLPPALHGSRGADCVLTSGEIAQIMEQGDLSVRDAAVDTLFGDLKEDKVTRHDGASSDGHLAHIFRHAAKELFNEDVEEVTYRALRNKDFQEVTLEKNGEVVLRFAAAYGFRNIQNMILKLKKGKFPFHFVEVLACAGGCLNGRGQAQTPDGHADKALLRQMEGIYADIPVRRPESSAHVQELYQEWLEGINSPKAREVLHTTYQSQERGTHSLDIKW
inactive: [1] 0.005 | [2] 0.006 | [3] 0.042 | [4] 0.007 | [5] -0.005 | [6] 0.004 | [7] 0.004 | [8] -0.009 | [9] -0.021 | [10] -0.009 | [11] 0.004 | [12] 0.044 | [13] -0.007 | [14] -0.013 | [15] -0.013 | [16] -0.007 | [17] -0.011 | [18] -0.013 | [19] -0.008 | [20] -0.113

NAA38 isoform 2 (UniProt Q9BRA0)
Chain of UniProt Q9BRA0 (Q9BRA0 whole entry, looked up): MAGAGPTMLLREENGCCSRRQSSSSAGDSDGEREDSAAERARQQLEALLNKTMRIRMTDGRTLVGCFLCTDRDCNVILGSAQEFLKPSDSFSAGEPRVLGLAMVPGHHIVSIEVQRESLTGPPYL
inactive: [1] 0.049 | [2] -0.065 | [3] 0.013 | [4] 0.019 | [5] -0.045 | [6] -0.055 | [7] 0.008 | [8] -0.052 | [9] 0.008 | [10] 0.031 | [11] 0.015 | [12] -0.012 | [13] -0.02 | [14] -0.015 | [15] -0.014 | [16] 0.052 | [17] -0.017 | [18] -0.028 | [19] 0.022 | [20] -0.029

NSUN2 (UniProt Q08J23)
inactive: [1] 0.004 | [2] 0.04 | [3] -0.018 | [4] 0.006 | [5] 0.004 | [6] -0.006 | [7] -0.016 | [8] 0.033 | [9] -0.018 | [10] -0.002 | [11] 0.014 | [12] 0.011 | [13] 0.023 | [14] 0.015 | [15] 0.006 | [16] 0.008 | [17] 0.006 | [18] -0.035 | [19] 0.033 | [20] 0.017

MTHFD1, A0A384N5Y3
Chain of MTHFD1, A0A384N5Y3 (A0A384N5Y3 whole entry, looked up): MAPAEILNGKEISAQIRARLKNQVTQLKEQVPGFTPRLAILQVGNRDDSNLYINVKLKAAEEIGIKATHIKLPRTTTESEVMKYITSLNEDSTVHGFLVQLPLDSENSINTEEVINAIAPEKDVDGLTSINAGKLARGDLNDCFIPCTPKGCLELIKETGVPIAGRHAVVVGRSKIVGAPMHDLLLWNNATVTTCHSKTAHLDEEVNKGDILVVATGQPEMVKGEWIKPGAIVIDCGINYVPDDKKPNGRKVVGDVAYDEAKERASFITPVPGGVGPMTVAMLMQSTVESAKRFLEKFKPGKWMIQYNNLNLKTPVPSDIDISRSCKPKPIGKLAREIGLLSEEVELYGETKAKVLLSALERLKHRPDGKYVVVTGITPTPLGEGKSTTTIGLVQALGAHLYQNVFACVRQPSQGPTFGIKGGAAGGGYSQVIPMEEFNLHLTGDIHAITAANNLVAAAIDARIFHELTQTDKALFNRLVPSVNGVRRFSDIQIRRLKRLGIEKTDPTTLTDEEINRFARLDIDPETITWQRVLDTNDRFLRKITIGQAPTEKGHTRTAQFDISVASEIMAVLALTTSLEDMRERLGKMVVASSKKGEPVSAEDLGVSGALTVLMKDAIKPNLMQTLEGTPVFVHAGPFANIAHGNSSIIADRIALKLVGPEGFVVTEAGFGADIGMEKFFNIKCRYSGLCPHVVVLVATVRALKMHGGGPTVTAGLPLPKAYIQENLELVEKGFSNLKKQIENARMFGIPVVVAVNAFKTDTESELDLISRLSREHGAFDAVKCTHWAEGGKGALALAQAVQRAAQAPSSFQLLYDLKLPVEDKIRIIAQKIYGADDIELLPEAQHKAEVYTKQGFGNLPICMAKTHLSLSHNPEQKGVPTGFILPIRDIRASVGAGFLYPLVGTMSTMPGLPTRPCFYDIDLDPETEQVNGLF
inactive: [1] 0.024 | [2] 0.041 | [3] -0.004 | [4] 0.04 | [5] 0.029 | [6] 0.02 | [7] -0.039 | [8] 0.021 | [9] 0.015 | [10] 0.002 | [11] -0.014 | [12] -0.001 | [13] 0.028 | [14] 0.028 | [15] 0.03 | [16] -0.033 | [17] -0.032 | [18] 0.003 | [19] 0.047 | [20] 0.014

NEBL (UniProt O76041)
Chain of UniProt O76041 (O76041 whole entry, looked up): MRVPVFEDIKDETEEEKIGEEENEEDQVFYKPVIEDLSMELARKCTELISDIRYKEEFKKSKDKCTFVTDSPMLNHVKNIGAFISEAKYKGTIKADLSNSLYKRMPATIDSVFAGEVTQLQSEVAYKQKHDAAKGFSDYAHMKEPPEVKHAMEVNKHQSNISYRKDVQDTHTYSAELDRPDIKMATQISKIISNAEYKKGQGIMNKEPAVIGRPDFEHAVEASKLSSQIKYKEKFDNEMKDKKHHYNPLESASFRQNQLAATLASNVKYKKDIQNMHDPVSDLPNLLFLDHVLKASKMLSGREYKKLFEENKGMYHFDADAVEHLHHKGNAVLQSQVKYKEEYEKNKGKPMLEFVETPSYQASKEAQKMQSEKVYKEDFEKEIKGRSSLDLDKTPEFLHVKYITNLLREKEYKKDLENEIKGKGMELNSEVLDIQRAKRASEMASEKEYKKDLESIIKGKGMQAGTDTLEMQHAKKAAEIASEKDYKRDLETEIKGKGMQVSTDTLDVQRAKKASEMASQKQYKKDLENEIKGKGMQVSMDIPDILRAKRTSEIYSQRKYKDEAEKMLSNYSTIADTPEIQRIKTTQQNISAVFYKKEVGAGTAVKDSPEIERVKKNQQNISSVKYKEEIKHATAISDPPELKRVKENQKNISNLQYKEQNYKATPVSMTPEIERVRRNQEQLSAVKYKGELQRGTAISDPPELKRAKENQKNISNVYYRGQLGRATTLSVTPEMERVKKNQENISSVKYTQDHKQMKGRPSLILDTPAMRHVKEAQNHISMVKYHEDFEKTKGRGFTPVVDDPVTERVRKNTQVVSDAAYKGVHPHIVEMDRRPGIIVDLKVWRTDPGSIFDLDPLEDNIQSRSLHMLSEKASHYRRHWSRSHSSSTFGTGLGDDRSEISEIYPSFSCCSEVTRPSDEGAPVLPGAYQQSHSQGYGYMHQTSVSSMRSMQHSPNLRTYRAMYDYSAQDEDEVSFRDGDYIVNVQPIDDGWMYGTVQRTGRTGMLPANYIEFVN
inactive: [1] -0.014 | [2] -0.028 | [3] 0.05 | [4] 0.015 | [5] -0.048 | [6] 0.001 | [7] -0.082 | [8] -0.087 | [9] 0.013 | [10] 0.054 | [11] 0.087 | [12] 0.052 | [13] 0.009 | [14] -0.003 | [15] -0.015 | [16] -0.037 | [17] -0.061 | [18] -0.006 | [19] -0.012 | [20] -0.025

NAA35 (UniProt Q5VZE5)
inactive: [1] 0.017 | [2] 0.054 | [3] -0.023 | [4] 0.115 | [5] 0.021 | [6] 0.01 | [7] -0.002 | [8] -0.026 | [9] -0.025 | [10] 0.013 | [11] -0.005 | [12] -0.017 | [13] 0.006 | [14] 0.042 | [15] -0.01 | [16] -0.008 | [17] -0.004 | [18] -0.006 | [19] 0.017 | [20] -0.02

NLRP2 (UniProt Q9NX02)
inactive: [1] 0.004 | [2] -0.015 | [3] -0.002 | [4] -0.005 | [5] -0.013 | [6] -0.002 | [7] -0.021 | [8] 0.01 | [9] -0.031 | [10] -0.043 | [11] -0.007 | [12] -0.007 | [13] 0.036 | [14] 0.021 | [15] -0.008 | [16] 0.007 | [17] 0.009 | [18] 0.003 | [19] 0.021 | [20] 0.021

MVB12A (UniProt Q96EY5)
inactive: [1] 0.027 | [2] -0.049 | [3] 0.022 | [4] -0.001 | [5] -0.024 | [6] -0.001 | [7] -0.046 | [8] -0.089 | [9] -0.003 | [10] -0.001 | [11] 0.049 | [12] 0.009 | [13] -0.008 | [14] 0.001 | [15] -0.003 | [16] -0.015 | [17] 0.033 | [18] -0.015 | [19] 0.043 | [20] 0.02

OAT (UniProt P04181)
Chain of UniProt P04181 (P04181 whole entry, looked up): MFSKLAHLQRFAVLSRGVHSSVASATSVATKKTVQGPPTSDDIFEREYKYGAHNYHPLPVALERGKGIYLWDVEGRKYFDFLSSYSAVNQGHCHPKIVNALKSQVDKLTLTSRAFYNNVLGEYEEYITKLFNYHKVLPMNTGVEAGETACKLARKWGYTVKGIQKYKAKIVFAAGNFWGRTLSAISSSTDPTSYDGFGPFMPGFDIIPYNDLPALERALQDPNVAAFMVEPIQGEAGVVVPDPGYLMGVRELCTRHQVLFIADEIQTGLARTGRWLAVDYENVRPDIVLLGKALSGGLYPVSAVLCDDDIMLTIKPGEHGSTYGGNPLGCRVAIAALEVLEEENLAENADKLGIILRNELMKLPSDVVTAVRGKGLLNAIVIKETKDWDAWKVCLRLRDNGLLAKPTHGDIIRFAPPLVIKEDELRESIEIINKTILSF
inactive: [1] -0.006 | [2] -0.074 | [3] -0.04 | [4] 0.023 | [5] 0.007 | [6] -0.017 | [7] -0.038 | [8] -0.033 | [9] 0.008 | [10] 0.018 | [11] -0.007 | [12] 0.013 | [13] 0.009 | [14] 0.002 | [15] 0 | [16] -0.045 | [17] -0.018 | [18] -0.006 | [19] 0.034 | [20] -0.009

NADK2 (UniProt Q4G0N4)
Chain of UniProt Q4G0N4 (Q4G0N4 whole entry, looked up): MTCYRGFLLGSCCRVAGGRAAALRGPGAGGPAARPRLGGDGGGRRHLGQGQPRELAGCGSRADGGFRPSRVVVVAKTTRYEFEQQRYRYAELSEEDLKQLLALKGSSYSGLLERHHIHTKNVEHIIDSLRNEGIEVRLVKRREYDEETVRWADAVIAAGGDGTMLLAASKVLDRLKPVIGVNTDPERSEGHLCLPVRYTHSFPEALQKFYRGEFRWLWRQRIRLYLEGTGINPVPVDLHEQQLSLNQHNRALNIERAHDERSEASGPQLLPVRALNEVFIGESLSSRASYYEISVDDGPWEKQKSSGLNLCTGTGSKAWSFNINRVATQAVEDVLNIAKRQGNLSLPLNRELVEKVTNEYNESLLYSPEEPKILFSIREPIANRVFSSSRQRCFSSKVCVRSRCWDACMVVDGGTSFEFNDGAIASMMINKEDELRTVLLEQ
inactive: [1] 0.005 | [2] -0.024 | [3] 0.011 | [4] 0.104 | [5] -0.026 | [6] -0.003 | [7] -0.017 | [8] -0.019 | [9] 0.031 | [10] 0.025 | [11] -0.017 | [12] -0.006 | [13] 0.005 | [14] -0.03 | [15] -0.02 | [16] -0.007 | [17] 0.008 | [18] 0.024 | [19] 0.023 | [20] 0.042

NCOR2 (UniProt C9J0Q5)
inactive: [1] 0.044 | [2] 0.033 | [3] 0.04 | [4] -0.082 | [5] -0.008 | [6] 0.054 | [7] -0.173 | [8] -0.002 | [9] 0.049 | [10] 0.032 | [11] -0.002 | [12] -0.001 | [13] -0.026 | [14] -0.056 | [15] -0.034 | [16] 0.046 | [17] 0.022 | [18] -0.064 | [19] -0.014 | [20] -0.04

MRPS31 (UniProt Q92665)
inactive: [1] -0.015 | [2] -0.042 | [3] 0.056 | [4] 0.042 | [5] -0.021 | [6] -0.028 | [7] -0.048 | [8] -0.022 | [9] 0.02 | [10] 0.005 | [11] -0.01 | [12] -0.039 | [13] -0.006 | [14] -0.006 | [15] 0 | [16] -0.01 | [17] -0.071 | [18] -0.006 | [19] -0.022 | [20] -0.006

From the supplement of paper PMC10849652
